Records with an inconclusive call do not appear. The source made the active and inactive calls. Calls follow the shape of the dose curve; as a rule, active = well fitted curve in the direction sought with a large enough effect in the repeat runs; inconclusive = weak or mixed curves; inactive = no such curve, though single readings can be large; an effect the other way counts as inactive or inconclusive.
What was measured:
[1] = qHTS RealTime-Glo MT Cell Viability Assay in HepG2 cells - 40 hour (AID 1224870); also: nearly all actives have a fitted effect of over 50% in size
In short: (§1)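 HepG2 cells (600/well) mixed with RealTime-Glo MT reagent, settled 5 h at 37 C/5% CO2 before compound addition. Nonlytic NanoLuc luminescence from viable-cell prosubstrate reduction read repeatedly during 40 h treatment at 37 C.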

[2] = A CellTox Green Cytotoxicity Assay to monitor cytotoxicity in HEK293 cells - 40 hour (AID 1224871); also: nearly all actives have a fitted effect of over 45% in size; also: potency is read from the fitted curve at half-maximal effect
In short: (§2)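 Read-out: fluorescence of a cell-impermeant cyanine dye staining DNA of dead cells, proportional to cytotoxicity. HEK293, 600 cells/well with reagent, compound (23 nL DMSO) added after 5 h; reads at 0, 8, 16, 24, 32, 40 h.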

[3] = qHTS RealTime-Glo MT Cell Viability Assay in HEK293 cells - 16 hour (AID 1224872); also: nearly all actives have a fitted effect of over 50% in size; also: potency is read from the fitted curve at half-maximal effect; as to activity change, negative = cytotoxicity: top concentration of the series differs between compounds
In short: (§3)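 Viability tracked continuously by luminescence as live cells reduce a prosubstrate for NanoLuc; HEK293 cells preincubated 5 h, compound-treated at 37 C, and read at 0, 8, 16, 24, 32 and 40 h.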

[4] = qHTS RealTime-Glo MT Cell Viability Assay in HepG2 cells - 8 hour (AID 1224873); also: nearly all actives have a fitted effect of over 55% in size
In short: as §1

[5] = qHTS RealTime-Glo MT Cell Viability Assay in HEK293 cells - 40 hour (AID 1224874); details: RealTime-Glo luminescence; max response: hits give low values; also: nearly all actives have a fitted effect of over 50% in size; also: potency is read from the fitted curve at half-maximal effect
In short: (§4)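 Luminescence readout at each listed time point; HEK293, 600 cells/well, RealTime-Glo MT reagent added with cells; compounds pinned (23 nL in DMSO) after 5 h at 37 C; continuous culture at 37 C.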

[6] = A CellTox Green Cytotoxicity Assay to monitor cytotoxicity in HEK293 cells - 24 hour (AID 1224875); also: nearly all actives have a fitted effect of over 45% in size; also: potency is read from the fitted curve at half-maximal effect; as to activity change: series mostly up to about 77 µM
In short: as §2

[7] = A CellTox Green Cytotoxicity Assay to monitor cytotoxicity in HepG2 cells - 16 hour (AID 1224876); also: nearly all actives have a fitted effect of over 45% in size; also: potency is read from the fitted curve at half-maximal effect
In short: (§5)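 HepG2, 600 cells/well premixed w/ CellTox Green; 5 h settle, 37 C/5% CO2; pintool cpd add (DMSO); 37 C, 40 h; fluorescence read at 0, 8, 16, 24, 32, 40 h.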

[8] = qHTS RealTime-Glo MT Cell Viability Assay in HepG2 cells - 32 hour (AID 1224877); also: nearly all actives have a fitted effect of over 55% in size
In short: (§6)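 Viability was tracked continuously by NanoLuc luminescence from prosubstrate reduced by living HepG2 cells, at successive time points over 40 h of compound exposure. Cells with reagent were preincubated 5 h at 37 °C before compound addition.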

[9] = A CellTox Green Cytotoxicity Assay to monitor cytotoxicity in HepG2 cells - 24 hour (AID 1224878); also: nearly all actives have a fitted effect of over 45% in size
In short: as §5

[10] = qHTS RealTime-Glo MT Cell Viability Assay in HEK293 cells - 0 hour (AID 1224880)
In short: as §4

[11] = A CellTox Green Cytotoxicity Assay to monitor cytotoxicity in HEK293 cells - 32 hour (AID 1224881); also: nearly all actives have a fitted effect of over 40% in size; also: potency is read from the fitted curve at half-maximal effect
In short: as §2

[12] = A CellTox Green Cytotoxicity Assay to monitor cytotoxicity in HepG2 cells - 0 hour (AID 1224882); also: nearly all actives have a fitted effect of over 35% in size; also: potency is read from the fitted curve at half-maximal effect
In short: as §5

[13] = A CellTox Green Cytotoxicity Assay to monitor cytotoxicity in HepG2 cells - 32 hour (AID 1224883); also: nearly all actives have a fitted effect of over 50% in size; also: potency is read from the fitted curve at half-maximal effect
In short: as §5

[14] = A CellTox Green Cytotoxicity Assay to monitor cytotoxicity in HEK293 cells - 8 hour (AID 1224884); also: nearly all actives have a fitted effect of over 35% in size; also: potency is read from the fitted curve at half-maximal effect
In short: as §2

[15] = qHTS RealTime-Glo MT Cell Viability Assay in HepG2 cells - 16 hour (AID 1224885); also: nearly all actives have a fitted effect of over 50% in size
In short: as §6

[16] = qHTS RealTime-Glo MT Cell Viability Assay in HEK293 cells - 24 hour (AID 1224886); also: nearly all actives have a fitted effect of over 50% in size; also: potency is read from the fitted curve at half-maximal effect; as to activity change, negative = cytotoxicity: top concentration of the series differs between compounds
In short: as §3

[17] = qHTS RealTime-Glo MT Cell Viability Assay in HEK293 cells - 8 hour (AID 1224887); also: nearly all actives have a fitted effect of over 50% in size; also: potency is read from the fitted curve at half-maximal effect; as to activity change, negative = cytotoxicity: top concentration of the series differs between compounds
In short: as §4

[18] = A CellTox Green Cytotoxicity Assay to monitor cytotoxicity in HEK293 cells - 16 hour (AID 1224888); also: nearly all actives have a fitted effect of over 35% in size; also: potency is read from the fitted curve at half-maximal effect
In short: as §2

[19] = qHTS RealTime-Glo MT Cell Viability Assay in HepG2 cells - 0 hour (AID 1224889); also: nearly all actives have a fitted effect of over 50% in size
In short: as §6

[20] = A CellTox Green Cytotoxicity Assay to monitor cytotoxicity in HepG2 cells - 40 hour (AID 1224879); also: nearly all actives have a fitted effect of over 40% in size; also: potency is read from the fitted curve at half-maximal effect
In short: as §5
% is scaled to controls: 0 for no effect and ±100 for the full control effect.

COC(=O)c1cc(Cl)ccc1[N+](=O)[O-]
inactive: Potency [1] | Potency [2] | Potency [3] | outcome [4] | max response [5] -14.8% | Potency [6] | Potency [7] | Potency [8] | Potency [9] | Potency [10] | Potency [11] | Potency [12] | Potency [13] | Potency [14] | outcome [15] | Potency [16] | Potency [17] | Potency [18] | Potency [19]

C/C(=C\C(C)CC(C)CC(C)C)C1CC(=O)OC1=O (stereo not given)
inactive: Potency [1] | Potency [2] | Potency [3] | outcome [4] | max response [5] -12% | Potency [6] | Potency [7] | Potency [8] | Potency [9] | Potency [10] | Potency [11] | Potency [12] | Potency [13] | Potency [14] | outcome [15] | Potency [16] | Potency [17] | Potency [18] | Potency [19]

CC(COc1ccccc1)NC(C)C(O)c1ccc(O)cc1 (stereo not given)
inactive: Potency [1] | Potency [2] | Potency [3] | outcome [4] | max response [5] -6.13% | Potency [6] | Potency [7] | Potency [8] | Potency [9] | Potency [10] | Potency [12] | Potency [13] | Potency [14] | outcome [15] | Potency [16] | Potency [17] | Potency [18] | Potency [19]

CCCCCCCCCCCCCCCCCCCl
inactive: activity change, negative = cytotoxic [1] 2.37% [at 6.97 µM] | cytotoxicity increase [2] -1.51% [at 6.97 µM] | activity change, negative = cytotoxicity [3] 3.04% [at 6.97 µM] | viability change, negative = cytotoxic [4] -0.0977% [at 6.97 µM] | max response [5] 5.75% | activity change [6] 2.36% [at 6.97 µM, hits give high values] | cytotoxicity increase [7] -7.85% [at 6.97 µM] | activity change, negative = cytotoxic [8] 2.68% [at 6.97 µM] | cytotoxicity increase [20] -13.3% [at 6.97 µM] | activity change, negative = cytotoxicity [10] 8.32% [at 6.97 µM] | cytotoxicity increase [11] 3.09% [at 6.97 µM] | cytotoxicity [12] 0.682% [at 6.97 µM] | cytotoxicity increase [13] -12.9% [at 6.97 µM] | activity change, negative = cytotoxic [15] -0.256% [at 6.97 µM] | activity change, negative = cytotoxicity [16] 2.37% [at 6.97 µM] | activity change, negative = cytotoxicity [17] 0.0634% [at 6.97 µM] | activity change [18] 11.7% [at 6.97 µM, hits give high values] | activity change, negative = cytotoxicity [19] 4.46% [at 6.97 µM]

CCC(=O)O[C@@H]1C[C@H]2CC[C@]1(C)C2(C)C
inactive: Potency [1] | Potency [2] | Potency [3] | outcome [4] | max response [5] -11.1% | Potency [6] | Potency [7] | Potency [8] | Potency [20] | Potency [10] | Potency [11] | Potency [12] | Potency [13] | Potency [14] | outcome [15] | Potency [16] | Potency [17] | Potency [18] | Potency [19]

COc1ccnc2c1CCCCC2S(=O)c1nc2ccccc2[nH]1 (stereo not given)
inactive: Potency [1] | Potency [2] | outcome [4] | Potency [6] | Potency [7] | Potency [8] | Potency [20] | Potency [10] | Potency [11] | Potency [12] | Potency [13] | outcome [15] | Potency [18] | Potency [19]
active: Potency [3] 9.52 µM | Potency [5] 7.56 µM | Potency [16] 6.01 µM | Potency [17] 8.49 µM

CCOc1cc(OCC)c(C(C)=O)cc1OCC
active: Potency [3] 19.2 µM | Potency [5] 19.2 µM | Potency [16] 19.2 µM | Potency [17] 19.2 µM
inactive: Potency [1] | Potency [2] | outcome [4] | Potency [6] | Potency [7] | Potency [8] | Potency [9] | Potency [20] | Potency [10] | Potency [12] | Potency [13] | Potency [14] | outcome [15] | Potency [18] | Potency [19]

C=CC(=O)OCCCCCCCCCC
inactive: Potency [1] | Potency [2] | Potency [3] | outcome [4] | max response [5] 12.1% | Potency [6] | Potency [7] | Potency [8] | Potency [9] | Potency [10] | Potency [11] | Potency [12] | Potency [13] | Potency [14] | Potency [16] | Potency [17] | Potency [18] | Potency [19]

O=C(O)c1ccccc1[N+](=O)[O-]
inactive: Potency [1] | Potency [2] | Potency [3] | outcome [4] | max response [5] 24.4% | Potency [6] | Potency [7] | Potency [8] | Potency [9] | Potency [20] | Potency [10] | Potency [12] | Potency [13] | Potency [14] | outcome [15] | Potency [16] | Potency [17] | Potency [18] | Potency [19]

C[Si](C)(C)O[Si](C)(C)O[Si](C)(C)C
inactive: Potency [1] | Potency [2] | Potency [3] | outcome [4] | max response [5] 7.13% | Potency [6] | Potency [7] | Potency [8] | Potency [9] | Potency [10] | Potency [11] | Potency [12] | Potency [13] | Potency [14] | outcome [15] | Potency [16] | Potency [17] | Potency [18] | Potency [19]

CC1(C)[C@@H]2CC[C@]3(C2)[C@@H]1C(=O)CCC3(C)C
inactive: Potency [1] | Potency [2] | Potency [3] | outcome [4] | max response [5] 3.71% | Potency [6] | Potency [7] | Potency [8] | Potency [9] | Potency [20] | Potency [10] | Potency [12] | Potency [13] | Potency [14] | outcome [15] | Potency [16] | Potency [17] | Potency [18] | Potency [19]

CCCCCCCCCC(C)C=O (stereo not given)
inactive: Potency [1] | Potency [3] | outcome [4] | max response [5] 12% | Potency [8] | Potency [10] | outcome [15] | Potency [16] | Potency [17] | Potency [19]
active: Potency [2] 19.5 µM | Potency [6] 21.9 µM | Potency [7] 24.5 µM | Potency [20] 24.5 µM | Potency [11] 21.9 µM | Potency [12] 24.5 µM | Potency [13] 21.9 µM | Potency [14] 24.5 µM | Potency [18] 21.9 µM

CCCCCCCCS
inactive: Potency [1] | Potency [2] | Potency [3] | outcome [4] | max response [5] 7.45% | Potency [6] | Potency [7] | Potency [8] | Potency [9] | Potency [20] | Potency [10] | Potency [12] | Potency [13] | Potency [14] | Potency [16] | Potency [17] | Potency [18] | Potency [19]

CCCCCO
inactive: Potency [1] | Potency [2] | Potency [3] | outcome [4] | max response [5] 1.46% | Potency [6] | Potency [7] | Potency [8] | Potency [10] | Potency [11] | Potency [12] | Potency [13] | Potency [14] | outcome [15] | Potency [16] | Potency [17] | Potency [18] | Potency [19]

Reference: PubChem BioAssay (Tox21)
